Assay results as given in PubChem BioAssay AID651820 (National Center for Advancing Translational Sciences (NCATS), 2012).
Screen size: about 340,000 compounds; about 12,000 (3.5%) were called active. A call without a number means that no potency is given here. Another 18% or so got no clear call; they are omitted. Many of the other results were omitted from the sample, so actives are more common in it than they were. A number with no mark means an inactive call. The call rests on the fitted dose curve; in most records, active means well fitted inhibition curve with a large enough effect; inconclusive means small, poorly fitted or top-dose-only effect, or another doubt; inactive means no such curve, though single readings can be large or run the other way.

Assay: qHTS Assay for Inhibitors of Hepatitis C Virus (HCV)
Conditions: Huh7.5.1 HCVcc-Cre infection, luciferase reporter, 44 h; series mostly up to 41.8 µM
Excerpt: Hepatitis C virus (HCV) infects about 200 million people in the world. Many infected people progress to chronic liver disease including cirrhosis with a risk of developing liver cancer. To date, there is no effective vaccine for hepatitis C. Current therapy based on interferon is only effective in about half of the patients and is associated with significant adverse effects. The fraction of people with HCV who can complete a successful treatment is estimated to be no more than 10 percent. Recent development of direct-acting antivirals against HCV, such as protease and polymerase inhibitors, is promising but still requires combination with peginterferon and ribavirin for maximal efficacy. In addition, these agents are associated with high rate of resistance and many have significant side effects. Due to the lack of a culture system for infectious HCV, the search for new HCV drugs has been greatly hampered. […] High-throughput screening (HTS) with an infectious HCV system would cover the complete spectrum of potentially druggable targets in all stages of HCV lifecycle, and would have more biological relevance than other cell-based assays. Moreover, targeting several key processes in the viral life cycle may not only increase antiviral efficacy; more importantly, it may also reduce the capacity of the virus to develop resistance to the compound. The goal of this project is to identify novel HCV inhibitors as new therapies for hepatitis C, using a highly sensitive and specific assay platform which is based on a HCV infectious cell culture system established in the laboratory and adapted for high-throughput HCV drug screen. NIH Chemical Genomics Center [NCGC] NIH Molecular Libraries Probe Centers Network [MLPCN] MLPCN Grant: MH095511 Assay Submitter (PI): Jake Liang, NIDDK
The assay will start with plating 1,000 cells/well in 3 µL volume and culture for 4 h. Then 23 nL of compounds from the library collection will be added to each well, followed by adding 2.5 µL of HCVcc-Cre virus (~ 0.5 moi) and further cultured for 44 h before the luciferase assay. A volume of 4.5 µL luciferase substrates will be added to each well and the plates will be incubated at room temperature for 15 min. and then read for 15 sec. for the luciferase activity
For `Cc1nnc(NC(=O)C(c2ccccc2)c2ccccc2)s1`, the Potency was “inactive”.
For `O=C(Cc1ccc([N+](=O)[O-])cc1)NCCc1ccc2c(c1)OCO2`, the Potency was “inactive”.
With `O=C(Nc1ccn(CCCNCc2ccc3[nH]ccc3c2)c(=O)n1)OCc1ccccc1` the Potency was “inactive”.
For `O=C(c1ccc2c(c1)C(=O)N(c1ccc(Cl)cc1)C2=O)N1CCN(c2ccccn2)CC1`, the Potency was “inactive”.
With `CN(C)CCOCCOc1ccc(Cl)c2ccccc12` the Potency was 10 µM (active).
In the case of `CC(C)(C)OC(=O)C[C@@H]1C/C=C\C[C@@H](CC(=O)N[C@@H](CO)Cc2ccccc2)C(=O)N2CCC[C@H]2COC1=O`, the Potency was “inactive”.
With `CC(OC(=O)/C=C/c1ccccc1)C(=O)Nc1ccc(C(N)=O)cc1` (stereo not drawn) the Potency was “inactive”.
In the case of `CC(=O)N1c2ccc(S(=O)(=O)N3CCC(C(=O)NC4CCCCC4C)CC3)cc2CC1C` (stereo not drawn), the Potency was “inactive”.
With `Cc1ccc(OCc2cc(C(=O)N(C)CCc3ccccc3)no2)cc1C` the Potency was “inactive”.
For `Cc1nc(N=C(N)N)nc2c(C)cccc12`, the Potency was 14.1 µM (active).
In the case of `COc1cc(C(=O)NCc2ccncc2)cc(Br)c1OCc1ccccc1`, the Potency was 10 µM (active).
In the case of `CCCS(=O)(=O)N1CCC(CCOc2ccccc2)(C(=O)OCC)CC1`, the Potency was “inactive”.
With `CCOc1cc(N2CCOCC2)c(OCC)cc1NC(=O)c1cc(C)nc2ccccc12` the Potency was “inactive”.
With `COc1ccccc1C(=O)NCCC(=O)NN1C(=O)NC2(CCCCC2)C1=O` the Potency was “inactive”.
With `Cc1cc(C)c(S(=O)(=O)NCC(c2ccc3c(c2)OCO3)N2CCOCC2)c(C)c1` (stereo not drawn) the Potency was “inactive”.
For `Cc1cc(C(=O)N/N=C\C(Br)=C\c2ccccc2)c(C)o1`, the Potency was “inactive”.
With `CN(CC(=O)Nc1cccc(F)c1)C(=O)C1CSC2(C)CCC(=O)N12` (stereo not drawn) the Potency was “inactive”.
For `CC[C@@H]1CCCCc2ccccc2[C@@H](C(=O)C[C@H](O)CC(C)=O)OC1=O`, the Potency was “inactive”.
In the case of `COc1cccc(NC(=O)C2C(c3ccccc3)C2(Cl)Cl)c1` (stereo not drawn), the Potency was 12.6 µM (active).
With `CS(=O)(=O)c1sc2nc(-c3ccccc3)cc(-c3ccccc3)c2c1N` the Potency was “inactive”.
For `O=c1c2ccccc2nc2n1C(CSCc1ccccc1)CS2` (stereo not drawn), the Potency was 14.1 µM (active).
In the case of `O=C(Nc1cccc(-c2cscn2)c1)C1CCN(Cc2ccsc2)CC1`, the Potency was “inactive”.
With `C#CCOCCOCCOCCNc1nc(N2CCN(C(=O)CCCCCCCCCCNC(=O)[C@H](CCCCN)n3cc(C)nn3)CC2)nc(N2CCN(C(=O)CCCCCCCCCCNC(=O)[C@H](CO)n3cc(CCCSC)nn3)CC2)n1` the Potency was “inactive”.
With `CCCOc1ccc(C(=O)CCC(=O)OC(C)C(=O)Nc2ccc(NC(C)=O)cc2)cc1` (stereo not drawn) the Potency was “inactive”.
With `CCN1C(=O)[C@@H]2[C@@H](c3ccc(-c4cccc(Cl)c4)cc3)N3CCC[C@@]3(C(=O)OC)[C@@H]2C1=O` the Potency was “inactive”.
In the case of `NC(=O)C1(N2CCCC2)CCN(Cc2ccccc2)CC1`, the Potency was “inactive”.
In the case of `Cc1nc(C)c(-c2csc(NCCc3ccccc3)n2)s1`, the Potency was 2.82 µM (active).
For `CCn1c(SCC(=O)NCC2CCCO2)nc2ccccc21` (stereo not drawn), the Potency was “inactive”.
With `O=C(CCc1nc2sc3c(c2c(=O)[nH]1)CCCC3)NCC(=O)Nc1ccccc1Br` the Potency was “inactive”.
With `Brc1ccccc1/C=N/Nc1nc2ccccc2o1` the Potency was “inactive”.
Molecule `O=C(NCc1ccccc1)c1cccc(NC(=O)C2CCCCC2)c1` has an activity change, negative = inhibition of -17.2% [at 8.37 µM].
With `O=S(=O)(Nc1ccc2ccccc2c1)N1CCCCC1` the Potency was “inactive”.
In the case of `Cc1noc(C)c1NC(=O)Nc1cccc2c1O[C@H](CN(C)S(=O)(=O)c1c(C)noc1C)[C@@H](C)CN([C@H](C)CO)C2=O`, the Potency was “inactive”.
In the case of `COc1ccc(C(=O)Nc2ccc(CN3CCOCC3)cc2)cc1`, the Potency was “inactive”.
With `O=C(COC(=O)Cc1ccccc1F)NCCc1ccccc1` the Potency was “inactive”.
For `O=C(NCC1CCCCC1)NCC1CCCCC1`, the Potency was “inactive”.
For `Cc1noc(C)c1S(=O)(=O)N(C)C[C@H]1Oc2ccc(NC(=O)C3CC3)cc2C(=O)N([C@H](C)CO)C[C@@H]1C`, the Potency was “inactive”.
`CC(C)(C)OC(=O)N(Cc1ccccc1)Cc1ccc(OCc2cccc(NC(=O)c3ccccc3)c2)cc1` gave an activity change, negative = inhibition of -4.99% [at 8.37 µM].
With `CCOc1ccc(NC(=O)Nc2cc(C)ccc2OC)cc1` the Potency was 11.2 µM (active).
In the case of `CCOC(=O)CNC(=O)N1c2ccccc2Sc2ccccc21`, the Potency was “inactive”.
For `COc1ccc(-c2nn(-c3ccccc3)cc2/C=N/Nc2ccccn2)cc1OC`, the Potency was 10 µM (active).
For `CCOc1ncccc1C(=O)Nc1ccc2c(c1)OCCO2`, the Potency was “inactive”.
`CN(C)C(=O)CCc1ccc2c3c([nH]c2c1)[C@]1(CCC2CCCC2)[C@@H](C(=O)N2CCOCC2)C[C@H](CC(=O)NCc2ccco2)C(=O)N1CC3` gave an activity change, negative = inhibition of 11% [at 8.37 µM].
For `O=C(O)c1ccc(S(=O)(=O)N2CCC(Cc3ccccc3)CC2)cc1`, the Potency was “inactive”.
With `CCN1CCN(CCNC(=O)c2ccc3c(c2)NC(=O)/C(=C\c2ccc(OC)c(OC)c2)S3)CC1` the Potency was 31.6 µM (active).
For `CC(=O)NC(C)c1nc2ccccc2n1Cc1ccccc1F` (stereo not drawn), the Potency was “inactive”.
For `COc1cccc(-c2nc(CS(=O)CC(=O)NCc3ccc(F)cc3)c(C)o2)c1` (stereo not drawn), the Potency was “inactive”.
For `CCN(CC(=O)Nc1ccccc1C(F)(F)F)C(=O)CSCc1c(C)noc1C`, the Potency was “inactive”.
With `CCCCNC1(C#N)CCN(Cc2ccccc2)CC1` the Potency was “inactive”.
For `O=C(COc1ccccc1F)NNC(=O)c1cc(Br)ccc1Cl`, the Potency was “inactive”.
In the case of `CCOC(=O)C1(CCOC)CCN(Cc2ccc(C(=O)OC)cc2)CC1`, the Potency was “inactive”.
With `CC(C)c1cc(C(=O)O)n[nH]1` the Potency was “inactive”.
In the case of `COC(=O)C(C)Sc1nc2c(c(=O)n(C)c(=O)n2C)n1Cc1cccc(C)c1` (stereo not drawn), the Potency was “inactive”.
With `CCOC(=O)C1(Cc2cccc(OC)c2)CCN(Cc2csc(C(C)=O)c2)CC1` the Potency was 22.4 µM (active).
In the case of `CN(Cc1ccccc1)C(=O)COC(=O)/C=C/c1ccc2c(c1)OCO2`, the Potency was “inactive”.
With `Cc1noc(C)c1NC(=O)Nc1cccc2c1O[C@H](CN(C)C(=O)Nc1ccccc1)[C@@H](C)CN([C@H](C)CO)C2=O` the Potency was “inactive”.
In the case of `O=c1c2ccccc2ncn1CCc1ccncc1`, the Potency was “inactive”.
With `COc1ccc(CCNC(=O)c2ccccc2-c2ccccc2C(=O)O)cc1OC` the Potency was “inactive”.
For `O=C(c1ccc(S(=O)(=O)NCc2ccco2)cc1)N1CCN(c2ccccc2)CC1`, the Potency was “inactive”.
In the case of `Cc1cc2oc(=O)cc(CN3CCN(Cc4ccccc4)CC3)c2cc1C`, the Potency was “inactive”.
With `Cc1noc(C)c1COc1ccc(C(=O)NCCOc2ccccc2)cc1` the Potency was “inactive”.
For `COc1ccccc1NC(=O)CSc1nnc(Cc2cccn2C)n1-c1ccc(F)cc1`, the Potency was “inactive”.
For `CC(C)OC(=O)c1ccc(NCc2cc(O)ccc2O)cc1Cl`, the Potency was 6.31 µM (active).
For `CC(=O)Nc1ccc(NC(=O)CS(=O)(=O)c2cn(CC(=O)N3CCCCC3)c3ccccc23)cc1`, the Potency was “inactive”.
With `Nn1c(SCC(=O)Nc2nccs2)nnc1-c1ccco1` the Potency was “inactive”.
In the case of `CCOC(=O)C1=C(c2ccccc2)NC(=S)NC1c1ccc(Cl)cc1` (stereo not drawn), the Potency was 11.2 µM (active).
In the case of `CC(Oc1ccc2c(-c3ccccc3)cc(=O)oc2c1)C(=O)NC(Cc1c[nH]c2ccccc12)C(=O)O` (stereo not drawn), the Potency was “inactive”.
With `CC(=O)c1c(C)[nH]c(C(=O)COC(=O)CCOc2ccc(C)cc2)c1C` the Potency was “inactive”.
With `COc1cc(C(=O)NC2CCN(C)CC2)ccc1Nc1ncc2c(n1)N(C1CCC(O)CC1)CCC(=O)N2C` (stereo not drawn) the Potency was “inactive”.
With `CCOC(=O)C1(Cc2cccc(OC)c2)CCN(C(C)COC)CC1` (stereo not drawn) the Potency was “inactive”.
With `Cc1cc(C)c(C)c(S(=O)(=O)N2CCN(C(=O)c3ccc4c(=O)n5c(nc4c3)CCC5)CC2)c1C` the Potency was “inactive”.
In the case of `CN1C(C(=O)NCc2ccco2)CC2Cn3c(nc4ccccc43)C21` (stereo not drawn), the Potency was “inactive”.
For `O=C(NC(=S)Nc1ccc(S(=O)(=O)N2CCOCC2)cc1)c1ccccc1[N+](=O)[O-]`, the Potency was “inactive”.
In the case of `COc1cccc2sc(N(CCCN(C)C)C(=O)C(c3ccccc3)c3ccccc3)nc12`, the Potency was 12.6 µM (active).
For `O=C(N/N=C/c1ccc(O)c2ccccc12)c1cccnc1`, the Potency was “inactive”.
For `CC(C#N)(NC(=O)CN1CCN(S(=O)(=O)c2cc(C(F)(F)F)ccc2Cl)CC1)C1CC1` (stereo not drawn), the Potency was “inactive”.
With `Cc1csc(NC(=O)c2ccc(C)s2)n1` the Potency was “inactive”.
For `C/C(=N\NC(=O)c1ccccc1F)c1ccccn1`, the Potency was 11.2 µM (active).
In the case of `CC1=NNC(=O)C1Cc1c(Cl)cccc1Cl` (stereo not drawn), the Potency was “inactive”.
For `O=C(CCCCCn1c(=S)[nH]c2cc3c(cc2c1=O)OCO3)N1CCN(c2ccc(F)cc2)CC1`, the Potency was “inactive”.
In the case of `O=C(OCC(=O)N1CCN(C(=O)c2ccco2)CC1)c1c(Cl)cccc1Cl`, the Potency was “inactive”.
For `CCOC(=O)c1c(NC(=O)CSc2cn(CC)c3ccccc23)sc2c1CCC2`, the Potency was “inactive”.
For `CCc1ccc(C(=O)C(C)OC(=O)CN2C(=O)NC3(CCCC3)C2=O)cc1` (stereo not drawn), the Potency was “inactive”.
With `CCc1ccccc1OCC(=O)Nc1ccc(C)c(S(=O)(=O)N2CCCCCC2)c1` the Potency was 3.55 µM (active).
In the case of `COc1cc(C(=O)Nc2nccs2)cc(OC)c1OC`, the Potency was 14.1 µM (active).
In the case of `Nc1ccn(CC(=O)N2CCN(c3ccccn3)CC2)c(=O)n1`, the Potency was “inactive”.
In the case of `Cc1nn(-c2ccc(F)cc2)c(Cl)c1/C=C(/CCC(=O)O)c1nc2ccccc2s1`, the Potency was “inactive”.
With `CN(C(=O)c1ccc(NC(=O)Cc2cccc(NC(=O)C3CCN(C(=O)c4ccccc4)CC3)c2)cc1)C1CC1` the Potency was 0.562 µM (active).
In the case of `Cc1ccc(-c2csc(NC(=O)c3cnccn3)n2)cc1C`, the Potency was “inactive”.
For `CNc1nc(=O)n(C2CCCO2)cc1C` (stereo not drawn), the Potency was “inactive”.
For `Cc1ccn(-c2cccc(-n3ccc(C)n3)n2)n1`, the Potency was “inactive”.
In the case of `CCOC(=O)C1(Cc2cccc(OC)c2)CCN(C(C)CC(C)(C)O)CC1` (stereo not drawn), the Potency was “inactive”.
In the case of `Cn1c(=O)cc(SCC(=O)N2CCCC2)c2cc(Cl)ccc21`, the Potency was 10 µM (active).
With `O=C(NCc1ccccc1Cl)C1CCN(S(=O)(=O)N2CCOCC2)CC1` the Potency was “inactive”.
For `CN(Cc1cnccn1)C(=O)c1cc(COc2cccc(C(F)(F)F)c2)on1`, the Potency was “inactive”.
In the case of `O=C1CC(c2ccccc2)C(c2ccccc2)=NN1` (stereo not drawn), the Potency was “inactive”.
For `Cn1c(=O)n(Cc2ccco2)c(=N)c2c3c(sc21)CCCC3`, the Potency was 10 µM (active).
With `CC(=O)NCCC(=O)Nc1nc(-c2ccc3c(c2)OCCO3)cs1` the Potency was “inactive”.
